We go through 40 sequences from the supplement of paper PMC10681739.

The assay deals with T1, ETS1 (UniProt P14921).
T1 sequence: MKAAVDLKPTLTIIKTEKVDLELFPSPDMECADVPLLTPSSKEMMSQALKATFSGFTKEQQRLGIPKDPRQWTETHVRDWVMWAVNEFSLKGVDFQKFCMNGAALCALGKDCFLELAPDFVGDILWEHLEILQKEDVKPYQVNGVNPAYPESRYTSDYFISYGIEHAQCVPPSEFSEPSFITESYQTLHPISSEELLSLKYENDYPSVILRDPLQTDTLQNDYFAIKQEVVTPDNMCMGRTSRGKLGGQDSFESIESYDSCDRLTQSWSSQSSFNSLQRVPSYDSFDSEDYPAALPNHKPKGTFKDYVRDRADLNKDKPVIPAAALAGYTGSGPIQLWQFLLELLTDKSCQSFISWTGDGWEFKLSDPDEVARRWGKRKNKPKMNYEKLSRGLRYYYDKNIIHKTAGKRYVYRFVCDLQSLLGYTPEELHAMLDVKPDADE
Briefly: ETS1 binding intensity (PBM fluorescence) in presence of RUNX1, normalised to ETS1-only experiment (arbitrary fluorescence units); higher = stronger binding. Conditions: ETS1 concentration 1 nM; RUNX1 concentration 25 nM. The method, then:
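Cooperative genomic-context PBM: 36-bp genomic probes with neighbouring ETS1 and RUNX1 sites, double-stranded on Agilent 4x180k arrays. Full-length recombinant human ETS1 (1 nM) was incubated alone or with RUNX1 (25 nM) and detected with anti-ETS1 antibody plus Alexa488 secondary. Value is the median fluorescence intensity over 4 replicate spots; the ETS1+RUNX1 data were normalised to the ETS1-only data using probes without RUNX1 sites. The 36-bp variable region sits on the array probe with constant linker/primer flanks that are not printed.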
For the sequence GGAGCGGCGGAAGGGAGCTTGCGGCGGGAGGCTGAA, the ETS1 binding intensity was found to be 485.

Take GACATCTTCCGGTTGCTACAGGTTACGGCGGTTGCT: the ETS1 binding intensity worked out at 2640.

Take GGGAACTGGGGAAGGGGATGTGGTAACCAGAACCAC: the ETS1 binding intensity is 2600. For CCACTCCCAGCTCCATCCTGTGGGTAGAACTCAGTG the value was 452; for GAGTGGGGGTGGGGAGGAAGCCACAGGGCCGGGCTG, 771. Next, CCCTACCTCTCCTTCCTGCCACAAGGGAAAGTCACT: 481; TATATGCACAGGAAGTCCCTTACAACCCACTCTGTT: 3840; TTTACAGGAAATTACAGGGGTTAAACCAAACCACAA: 1140. Next, GTCCCCCGGAACCGTCTCCTCCCCCGCACGCGCCGC: 433. Regarding GGGGCAGCTTCCGGCAGGAGAGCCCGCATTCACGGC, the ETS1 binding intensity was 751. Consider GCGATCGGAGCGGAAGTGGAGCTACCGCCACCGCCG, for which the ETS1 binding intensity worked out at 8910.

Turning to TCCCCACACTTCCGGCCCCGCCCGCACAGCCGCACC, the ETS1 binding intensity is 4360. Next, CCTGCCTGAGGCAGGAAGCCGCAGCTGAGGGACGGC: 5390; GCGGGGCGCAGGAAGCGGGGCGAAACCACTGTTGGC: 1550; TCTTGCCCGGGTCGGAAATGGTGGTCACGAGCGCTT: 1600. Take CTGTCCGCGACATCCGGGACCTGCGGGACCGCCGAT: the ETS1 binding intensity came to 1470. Consider TTCTGCTACATCCTGCCCACTCCCTGTGGCTTCCAC, for which the ETS1 binding intensity was 1060. Consider GCAGTGCAGGAAGTGCTTTGTGTGGTACAATCCCAA, for which the ETS1 binding intensity was 2110. For CGTTTCCTGTCTGGGACTGCGCCCACGCGGTCACGT the value was 922; for ACCTCTCTCACTTCCTACCAGAGAACCACAGCCAAG, 404. Next, GCTCCTCCCGGATATAAAGCCCCAAACCACGCCACT: 1610. In the case of TAGCATGTGAGCTTCCTGTGGGTTTGTGCAGCCCCA, the ETS1 binding intensity came out at 654. GTCTTACTTCCTGTCCCCGCCCACCGCGACTGTCTT: the ETS1 binding intensity came to 3520. As to CTAGCAGGAAACAGACAGACCCAGCCACAGAATCTC, the ETS1 binding intensity was found to be 519.

Turning to TTCAGGAAATGCAAACGGCTGCAGAGACCGCAGAGG, the ETS1 binding intensity is 2490. For GGTCTCTGCTTCCGGTCCTTGTGGTAGCACCTCTGT the value was 5180; for TCCCCTGTCTTCCGGAGGCTGCGGCGCAGCGGCGCA, 519; for ACCCCGGAAGTGTGGGCGCGGCTGCGGTTTAACCCG, 15900. Next, GGGGCTGTGCTTCCGGCTGTTTGTGCGGTTTTGTGC: 6750; AAGAACCTAGAGGATGTGTGGTTTTATGTGCAGGGT: 1830. For GATCTGTGCTCAGGATGTGGTGAGAGAATAAGGAAG the value was 2870. Regarding CTTGGCGGAAGTGGTGTGGGGGAGGTAGCCCGCAGT, the ETS1 binding intensity is 5600. As to CCAGCTACACAGGATGCTGCGGTGGGCGGAATGCTC, the ETS1 binding intensity was 9170. Regarding CTCCGCCTTTCACTTCCTAGTAACCGCCCTCCCTTG, the ETS1 binding intensity is 647. Next, GTAAACTAGCTCTTCCGGTCTGTGGCCCTCACAGGA: 3250; CAAAGCAACCCAAGGGGATGTGGTCACTGGGGTGAG: 1800.

Take GAACCACTTCCCTGAAACCATTTACCACATAAATCT: the ETS1 binding intensity was 904. For GAATGACAGAAGCGGAAACCACATGAAAAAGGTGTT the value was 4230; for TGCTTCCCTTCCGTTCCGACAGCGAAAACCGCTGCC, 783. In the case of TAAACCCTGCTTCCTGTCCCTGCGCCCCACAAGGAG, the ETS1 binding intensity is 1150.
